Screening data deposited in PubChem by National Center for Advancing Translational Sciences (NCATS).
Only some compounds are listed: those with a hit (about 3.6% of all), similar ones and a draw of the others.
SKOV3 invasion: Primary qHTS assay for Inhibitors of ovarian cancer metastasis using an organotypic tumor microenvironment (TME) model. SKOV3ip1-GFP adhesion/invasion on 3D omental model, fluorescence. Potency, µM (titrated, usually from 45.8 µM), for the others: top-dose activity change, negative = inhibition, most hits filed as inhibitors. hit rate 0.1% among 46,000;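 note: potency is the fitted concentration of half-maximal effect; plate controls were DMSO wells for no effect and tomatine positive control wells for full effect; nearly all actives have a fitted effect of over 65% in size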
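Adhesion/invasion was scored as fixed GFP-labeled SKOV3ip1 cell counts (488/509 nm), normalized to DMSO and tomatine controls. Cancer cells in serum-free medium, with four compound doses (0.36-46 umol/L), sat 2 hr at RT then 16 hr at 37 C on a 48 hr fibroblast/mesothelial/ECM culture.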
S16 viability: Cell viability qHTS assay in S16 Pmp22-F2sN cells | Potency, µM (highest dose often 57.5 µM), for the others: at the top dose activity change, negative = cytotoxicity, actives largely listed as cytotoxic | S16 Pmp22-F2sN Schwann cells viability, CellTiter-Glo, 24 h | hit rate 0.48% among 43,000; note: potency is the fitted concentration of half-maximal effect; % is set by controls: 0 for no effect and ±100 for the full control effect; nearly all actives have a fitted effect of over 65% in size
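Rat S16 Schwann reporter line, 24 h treatment with library compounds delivered at 23 nL per well. Cell viability by CellTiter-Glo luminescence.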
PMP22 txn prim: Cell-based coincidence reporter assay to measure PMP22 gene transcription in S16 Pmp22-F2sN cells - Primary screen; Potency, µM (titrated, usually from 57.5 µM), for inactives: top-dose activity change, negative = inhibition, most hits filed as inhibitors; S16 Pmp22-F2sN Schwann cells (luciferase reporters placed in the Pmp22 gene), FLuc/NLuc coincidence luminescence, 24 h; hit rate 2% among 43,000; active = clear falling dose curves in both reporters; inconclusive = both reporters move, but less clearly or upward; inactive = either reporter flat; the % is the NLuc reporter signal; note: potency is the fitted concentration of half-maximal effect; % is set by controls: 0 for no effect and ±100 for the full control effect
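S16(c9) Schwann cells with FLuc/NLuc coincidence reporter in the Pmp22 3' UTR; compounds pin-transferred, 24 h at 37C. Dual-luciferase read: FLuc first, then NLuc after Stop&Glo, each 10 min at room temperature.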
HTT-AS act: Primary qHTS for Identification of Small Molecule Activators of Huntingtin-Antisense Promoter Activity; Potency, µM (series often up to 57.5 µM), for the others: at the top dose activity change, positive = activation, actives largely listed as activators; hit rate 0.24% among 48,000; HEK293 HTT-AS promoter firefly luciferase reporter, 24 h; response scale: percent change from vehicle, -100% = no light; note: potency is the fitted concentration of half-maximal effect; nearly all actives have a fitted effect of over 55% in size
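Quantitative HTS used concentration series of up to 57.5 uM final on HEK293 luciferase reporter cells, 24 h at 37 degrees C. Readout was Dual-Glo firefly luminescence.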
mTORC1 inh: Acumen qHTS Assay for Inhibitors of the mTORC1 Signaling Pathway in MEF (Tsc2-/-, p53-/-) Cells: Sytravon; Tsc2-/- p53-/- MEF, phospho-rpS6 immunofluorescence/PI, 24 h; Potency, µM (doses to about 38.3 µM), for the others: at the highest dose activity change, negative = inhibition, most hits filed as inhibitors; hit rate 0.78% among 44,000;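 note: potency is the fitted concentration of half-maximal effect; plate controls were DMSO for no effect and rapamycin for full effect; nearly all actives have a fitted effect of over 50% in size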
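Cell-based qHTS: Tsc2-/- p53-/- MEF, 24 h cpd, 37 °C; fix/perm, anti-phospho-S6 Alexa-488 + PI; Acumen 488 nm scan; pS6/PI ratio, % positive cells; rapamycin 7.5 nM = inhibition ref; PI count = viability.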
HTT promoter inh: Primary qHTS for Identification of Small Molecule Inhibitors of Huntingtin Promoter Activity. HEK293 HTT promoter firefly luciferase reporter, 24 h. Potency, µM (titrated, usually from 57.5 µM), for the others: at the top dose activity change, negative = inhibition, hits mostly inhibitors. hit rate 0.93% among 48,000. AID 1508623, 2021; note: potency is the fitted concentration of half-maximal effect; nearly all actives have a fitted effect of over 50% in size
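HEK293 luciferase promoter-reporter cells (2,500/well) plated 24 h, then compounds added at up to 57.5 uM final for 24 h at 37 °C. Firefly luminescence by Dual-Glo, normalized to vehicle (0%) and zero RLU (-100%).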
NLuc sat counter: Biochemical NLuc saturation counterscreen for small molecule modulators of PMP22 gene expression - Nano-Glo assay; shares compounds with PMP22 txn prim; Secreted NLuc enzyme (filtered S16 cell medium), Nano-Glo luminescence; Potency, µM (titrated, usually from 57.5 µM), without a hit: top-dose activity change, negative = inhibition, actives largely listed as inhibitors; hit rate 4% among 690; AID 1508638, 2021; note: potency is the fitted concentration of half-maximal effect; % is set by controls: 0 for no effect and ±100 for the full control effect
NLuc Km ctr: Biochemical coelenterazine-based NLuc counterscreen for small molecule modulators of PMP22 gene expression - Km assay; AID 1508639, 2021; shares compounds with PMP22 txn prim; hit rate 5% among 690; Potency, µM (titrated, usually from 57.5 µM), for inactives: top-dose activity change, negative = inhibition, actives largely listed as inhibitors; secreted NLuc enzyme, coelenterazine luminescence, Km conditions; note: potency is the fitted concentration of half-maximal effect; % is set by controls: 0 for no effect and ±100 for the full control effect
FLuc counter: Biochemical FLuc counterscreen for small molecule modulators of PMP22 gene expression; shares compounds with PMP22 txn prim; purified P. pyralis FLuc, luminescence, 10 min; 690 tested, under 10 active; Potency, µM (doses to about 57.5 µM), for the others: at the top dose activity, negative = inhibition, most hits filed as inhibitors; note: % of control where 0% means no effect
Target sequence (P08659 whole entry, looked up): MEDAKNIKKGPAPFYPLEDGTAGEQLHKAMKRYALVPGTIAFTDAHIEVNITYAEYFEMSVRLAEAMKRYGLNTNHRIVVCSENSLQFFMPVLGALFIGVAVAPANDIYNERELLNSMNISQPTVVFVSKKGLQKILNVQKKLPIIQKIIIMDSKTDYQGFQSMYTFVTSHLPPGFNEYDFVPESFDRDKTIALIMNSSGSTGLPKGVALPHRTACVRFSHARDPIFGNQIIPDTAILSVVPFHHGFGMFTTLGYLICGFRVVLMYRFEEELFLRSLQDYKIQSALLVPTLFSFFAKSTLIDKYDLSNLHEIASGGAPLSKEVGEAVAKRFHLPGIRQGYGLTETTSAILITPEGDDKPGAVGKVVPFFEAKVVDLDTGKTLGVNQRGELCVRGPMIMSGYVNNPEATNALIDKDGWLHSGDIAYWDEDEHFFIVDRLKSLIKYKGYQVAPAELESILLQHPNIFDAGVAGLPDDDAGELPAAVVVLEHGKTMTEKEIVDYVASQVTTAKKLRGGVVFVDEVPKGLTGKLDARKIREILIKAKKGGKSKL
S16 viab conf: Cell viability qHTS assay in S16 Pmp22-F2sN cells - Confirmatory screen. shares compounds with PMP22 txn prim. hit rate 7% among 690. AID 1508641, 2021. Potency, µM (titrated, usually from 57.5 µM), for the others: top-dose activity change, negative = viability loss, hits mostly cytotoxic. S16 Schwann cells viability, CellTiter-Glo ATP luminescence, 24 h; note: potency is the fitted concentration of half-maximal effect; % is set by controls: 0 for no effect and ±100 for the full control effect
PMP22 txn cnf: Cell-based coincidence reporter assay to measure PMP22 gene transcription in S16 Pmp22-F2sN cells - Confirmatory screen | Potency, µM (top dose mostly 57.5 µM), for the others: top-dose activity change, negative = inhibition, actives largely listed as inhibitors | hit rate 22% among 690 | S16 Schwann cells Pmp22-F2sN, dual luciferase, 24 h | shares compounds with PMP22 txn prim; active = clear falling dose curves in both reporters; inconclusive = both reporters move, but less clearly or upward; inactive = either reporter flat; the % is the FLuc reporter signal; note: potency is the fitted concentration of half-maximal effect
* = called active by the depositor. Unless noted, calls come from the whole dose curve; as a rule, active = well fitted curve in the direction sought with a large enough effect; inconclusive = small, poorly fitted or top-dose-only effect, or another doubt; inactive = no such curve, though single readings can be large; an effect the other way counts as inactive or inconclusive.

How did CCc1ccc(NS(=O)(=O)c2cc(-c3cnc(C4CC4)o3)ccc2C)cc1 do in these assays?
SKOV3 invasion: inactive; S16 viability: inconclusive; PMP22 txn prim: -51%; HTT-AS act: -36%; mTORC1 inh: -28%; HTT promoter inh: inconclusive

What do the screens show for `Cc1ccc(CSc2nc3ccc(NC(=O)COc4ccccc4)cc3s2)cc1`?
SKOV3 invasion: -6%; S16 viability: 7%; PMP22 txn prim: 15µM*; HTT-AS act: -9%; mTORC1 inh: 1%; HTT promoter inh: 0%; NLuc sat counter: 1%; NLuc Km ctr: 2%; FLuc counter: 6%; S16 viab conf: -16%; PMP22 txn cnf: -25%

What do the screens show for `Cc1cc2c(F)c(Oc3ncnn4cc(OC[C@@H](C)O)c(C)c34)ccc2[nH]1`?
SKOV3 invasion: 8%; HTT-AS act: -30%; HTT promoter inh: -22%

Results for CCOC(=O)c1c(NC(=O)COc2ccc(Br)cc2)sc(C(C)=O)c1C ?
SKOV3 invasion: -6%; S16 viability: -23%; PMP22 txn prim: 2.1µM*; HTT-AS act: 6%; mTORC1 inh: 3%; HTT promoter inh: -21%; NLuc sat counter: -3%; NLuc Km ctr: 3%; FLuc counter: -5%; S16 viab conf: -9%; PMP22 txn cnf: -6%

Results for NC(=O)c1cccc2[nH]c(-c3ccc([C@H]4CCCN4)cc3F)nc12 ?
SKOV3 invasion: 36%; HTT-AS act: inconclusive; HTT promoter inh: 7%
